Assay results: PubChem BioAssay AID624263 (National Center for Advancing Translational Sciences (NCATS), 2012)
Among all 410,000 compounds or so, about 820 (0.2%) were called active. Where a call stands in place of a potency, no number is given. About 2% were inconclusive and are not listed. Calls follow the shape of the dose curve; as a rule, active = well fitted activation curve with a large enough effect; inconclusive = small, poorly fitted or top-dose-only effect; inactive = flat fitted curve, though single readings scatter; cell line not stated here. For the sample, actives were picked, then their nearest neighbours and some compounds at random.
Potency is read from the fitted curve at half-maximal effect.

Assay: A Quantitative High throughput Screen to Identify Chemical Modulators of PINK1 Expression; also: nearly all actives have a fitted effect of over 65% in size
Conditions: PINK1 immunofluorescence, high-content cytometry, 24 h; series mostly up to 76.6 µM
Source text: The overall goal of this project is to develop new tools for understanding and treating the mitochondrial basis for neurodegenerative disease such as Parkinson's disease (PD). The PINK1 campaign was developed from recent data pointing towards mitochondrial dysfunction as a major contributor to dopaminergic neuron loss. The discovery of PINK1/Parkin mediated mitophagy has highlighted the potential for mitochondrial quality control as a novel target for therapeutic intervention. […] A second aim of this project is the development of chemical probes to study the mechanics of mitochondrial quality control. As the PINK1/Parkin mitophagy pathway is a relative recent discovery, no specific chemical probes are available that modulate the process. Presently, only crude tools that cause nonspecific mitochondrial damage are available. To advance the understanding of mitophagy, specific, well characterized chemicals that target various steps of mitophagy regulation need to be developed. New chemical probes may have the ability to dynamically manipulate mitophagy in model organisms such as rodents and zebrafish, advancing our understanding of the process in development and disease. This HTS campaign seeks to discover an activator of PINK1 expression by modulation at the level of post-translational processing.
The PINK1 assay determines the amount and localization of PINK1 protein in a cell using a combination of immunofluorescence and cell staining. The goal of the assay is to determine small molecules that can increase the expression of Pink1 on or inside the cell's mitochondria (ideally without mitochondrial depolarization) using a stable cell line. Since PINK1 protein is rapidly degraded in un-perturbed cells, compounds that induce the enhancement of PINK1 protein expression are identified by determining PINK1 immunofluorescence in conjunction with a mitochondrial, cell, and nuclear marker post fixation. To facilitate rapid high content screening, the primary assay is run in a decision-based HTS mode where compound titration data collected by laser-scanning microplate cytometers is processed and only promising compound series are passed off for high content drill down.
1 Add cells to black, clear-bottom, low-base 1536-well plates 6 uL (250 cells/well)
2 Incubate in TC incubator (12 hours)
3 Pin compounds or DMSO controls 23 nL (5 concentrations per compound set)
4 Dispense CCCP to control columns
5 Incubate in TC incubator 24 hours
6 Aspirate media and fix cells (5 uL of fixative containing nuclear dye)
7 Incubate 15 minutes at RT
8 Wash in PBSTween (12 uL/well)
9 Wash in PBSTriton (12 uL/well)
10 Aspirate wash and add Blocking buffer (4 uL/well)
12 Aspirate block and add primary antibodies 3.5 (uL/well)
13 Incubate 12 hours at 10 degrees C
14 Wash in PBSTween-20 two times (12 uL/well)
15 Aspirate wash and add secondary antibodies (12 uL/well)
17 Wash in PBSTween (12 uL/well)
18 Wash in PBSTween with cell stain (12 uL/well)
19 Read plates on Acumen EX3 and determine Wells2Cells coordinates
For `CCOc1ccc(-c2cc(C)[n+](CCN(CC)CC)c(-c3ccc(OCC)cc3)c2)cc1`, the Potency was 15.8 µM (active). With `c1ccc(CN2CC[C@@]3(CCCNC3)C2)cc1` the Potency was “inactive”. With `COc1cc([C@@H]2c3cc4c(cc3[C@H](OC(C)=O)[C@H]3COC(=O)[C@H]23)OCO4)cc(OC)c1OC` the Potency was “inactive”. For `Cn1cc(/C=C/c2nc3ccccc3c(=O)n2-c2ccccc2)c2ccccc21`, the Potency was “inactive”. With `COc1cccc(N2C(=O)NC(=O)/C(=C\c3cn(C)c4ccccc34)C2=O)c1` the Potency was 39.8 µM (active). For `COc1cccc(-c2ccc(O)c(CNC3CN4CCC3CC4)c2)n1` (centres undefined), the Potency was “inactive”. For `CCc1nc2ccccc2c(=O)n1-c1cccc(OC)c1`, the Potency was “inactive”. With `c1ccc(N2CC[C@@]3(CCCNC3)C2)nc1` the Potency was “inactive”. With `N#Cc1c(Cl)c(Cl)c(Cl)c(C#N)c1Cl` the Potency was “inactive”.
